Test results taken from PubChem BioAssay AID1863 (Southern Research Specialized Biocontainment Screening …, 2009).
Screen size: about 300,000 compounds; about 480 (0.16%) were called active.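 Rule for the calls: active = inhibition over 29.93%, a cutoff 3 SD above the screen mean, later confirmed by dose response; inconclusive = inhibition over 29.93% but no dose response follow-up; inactive = inhibition at most 29.93% or unconfirmed.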 The list is a sample of the results. Potency and affinity values are given separately.

assay: PhoP-dependent GFP reporter repression – Salmonella Typhimurium, primary screen (AID 1863);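 note: 0% = low Mg2+ inducing control and 100% = high Mg2+ repressing control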; settings: S. Typhimurium PhoP-regulated promoter GFP reporter, 4 h; at 50 µM; hits give high values

inhibition, inactive:
N=c1n(CC(=O)c2cccs2)c2ccccc2n1Cc1ccccc1 -1.64%, CCn1c(=N)n(CC(=O)c2ccc(Br)s2)c2ccccc21 9.45%, Cc1nc2ccc(S(=O)(=O)NCC(=O)Nc3cccc(F)c3)cc2s1 0.67%, Nc1c(Cl)ncnc1N/N=C/c1ccc2ccccc2n1 -18.8%, Nc1c(Cl)ncnc1N/N=C/c1ccncc1 -8.59%, Cc1cc(CNC(=O)C2CCC(=O)N(Cc3cccc(C(F)(F)F)c3)C2)no1 (configuration not stated) 8.7%, Cn1c(=O)c(=O)n(C)c2cc(S(=O)(=O)N3CCN(c4cccc(C(F)(F)F)c4)CC3)ccc21 -8.38%, COc1cccc(N(CC(=O)NC(C)c2ccccc2)S(C)(=O)=O)c1 (configuration not stated) -3.79%, Nc1nnc(CC(=O)N/N=C/c2ccccc2OCc2ccccc2F)s1 2.44%, CSCC[C@H](NC(=O)Nc1ccc(S(N)(=O)=O)cc1)C(=O)O -5.86%, COC(=O)[C@H](CCSC)NC(=O)Nc1ccc(C)cc1 -5.05%, COc1cccc(OCc2cc(C(=O)N3CCN(c4ccccc4O)CC3)no2)c1 8.64%, CCCOc1ccc(C(=O)O)cc1 -6.14%, CCOc1ccc(C(=O)C(CCC(CN(C)C)C(=O)c2ccc(OCC)cc2)CN(C)C)cc1 (configuration not stated) 17.1%, COCCn1c(SCC(=O)N2CCCCC2)nc2c([nH]c3ccccc32)c1=O -1.34%, O=C(N/N=C/c1ccc(O)c([N+](=O)[O-])c1)c1ccncc1 -0.43%, O=C(N/N=C/c1ccccc1O)c1ccncc1 -5.2%, O=C(N/N=C/c1cc(Br)ccc1O)c1ccncc1 3.11%, O=C(N/N=C/c1cc(Br)c(O)c(Br)c1)c1cccnc1 -1.14%, COc1ccc(C(=O)N/N=C/c2cc(Br)ccc2O)cc1OC -7.66%, O=C(N/N=C/c1cc(Br)c(O)c(Br)c1O)c1cccnc1 -3.91%, Cc1ccc(C(=O)N/N=C\c2cc3c(cc2Br)OCO3)cn1 1.38%, O=C(N/N=C/c1ccc(Cl)cc1Cl)c1ccncc1 3.86%, Cc1nc2c3ccccc3nc(SCC(=O)N3CC(C)CC(C)C3)n2n1 (configuration not stated) 4.78%, Cc1ccc2oc(=O)c3cnn(CC(=O)N4CCCc5ccccc54)c3c2c1 -8.23%, Cc1cccc(NC(=O)CNC(=O)N2CC(=O)Nc3ccccc32)c1C -2.45%, Cc1cccc(C(=O)Nc2nnc(SCC(=O)NC3CC3)s2)c1 -3.7%
